experiment: yeast growth modulation, basal conditions, primary screen, YJM789 clinical isolate, OD600, 24 h (AID 1089);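 also: growth of clinical yeast isolate S. cerevisiae YJM 789 seeded 1000 cells per well; test concentration not given here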; conditions: S. cerevisiae YJM789 growth, higher = more signal, called active from +8 up or from −8 down

z-score, inactive:
CO[C@@H]1COC(=O)CC=C[C@@H](C)[C@H](OC)COC(=O)CC=C[C@H]1C -0.131, C=C(COC)/C(=C/C[C@H](OC(C)=O)c1ccc(OCCO)cc1)c1cnc2ccccc2c1 1.53, CO[C@H]1O[C@H](CO)[C@@H](OC(=O)Nc2ccc(Oc3ccccc3)cc2)[C@H](OC(=O)Nc2ccccc2-c2ccccc2)[C@H]1OC(=O)Nc1ccccc1-c1ccccc1 3.07, CCC1=C2CN(Cc3ccccc3Br)[C@@H]([C@@H](O)Cc3ccccc3)C2C=CCC1 (some centres not stated) -0.828, [N-]=[N+]=NCc1ccccc1C[C@@]1(C(=O)N2CCOCC2)N=C(c2ccc(OCCCO)cc2)O[C@@H]1c1ccccc1N=[N+]=[N-] -0.788, C=CC(=O)O[C@@H](Cc1ccccc1)[C@H]1C2C=CCCC=C2CN1Cc1cccc(Cl)c1 (some centres not stated) -0.476, NC(=O)[C@H]1[C@@H]2C(=O)O[C@@H](c3ccccc3)[C@@H](c3ccccc3)N2[C@@H](c2ccc(O)cc2)[C@]12C(=O)Nc1ccc(C#CCCO)cc12 -0.178, NC(=O)NCC#Cc1ccc2c(c1)[C@]1(C(=O)N2)[C@H](C(N)=O)[C@H]2C(=O)O[C@H](c3ccccc3)[C@H](c3ccccc3)N2[C@@H]1c1ccccc1OCCO 0.592, C=CC[C@]1(C(N)=O)N=C(c2ccc(OCCCO)cc2)O[C@H]1c1ccccc1CN=[N+]=[N-] -1.36, C[N+](C)(C)CCCCNC(=O)[C@@H]1C[C@@H]2C(=O)N3CCC[C@H]3C(=O)N2[C@@H]1c1cccc(OCCO)c1 -1.09, O=C1O[C@H](c2ccccc2)[C@H](c2ccccc2)N2[C@H]1[C@@H](C(=O)Nc1nc3ccccc3s1)[C@]1(C(=O)Nc3ccc(C#CC4(O)CCCCCC4)cc31)[C@H]2c1ccc(O)cc1 -0.0416, COc1ccc(C(O)C2C=CC3C(=O)N(C)C(=O)C3N2N2CCCCC2)cc1OCc1ccccc1 (configuration not stated) 0.371, CC1=C([C@H](O)CCc2ccccc2)[C@H](CO)[C@@H]2C(=O)N(Cc3ccccc3)C(=O)[C@@H]2C1 -0.466, C=C[C@H](OC)[C@@H](OC(=O)Nc1ccc(SC)cc1)c1ccc(OC)c(O)c1 -0.55, CC(C)(C)OC(=O)CC[C@@]1(C(=O)NCc2ccccc2)N=C(c2ccc(OCCCO)cc2)O[C@@H]1c1ccccc1 -5.26, O=C1c2ccccc2[C@](Cc2ccccc2I)(C(=O)NCC(F)(F)F)[C@H](c2ccc(CO)cc2)N1Cc1ccccc1C(F)(F)F 0.129, C=CCC(OC(C)=O)[C@@H]1[C@@H](N(Cc2cccc3ccccc23)C(=O)Cc2ccc(F)cc2)c2cc(OCCCO)ccc2N1C(=O)Cc1ccc2ccccc2c1 (some centres not stated) -0.167, C=CCN1C(=O)[C@@]2(Cc3ccccc3)N=C(c3ccc(OCCCO)cc3)O[C@H]2c2ccccc21 -0.772, Cc1ccc(N2C(=O)c3ccccc3[C@@H](C(=O)NCc3ccccc3)[C@@H]2c2ccc(CO)cc2)nc1 0.938, CO[C@H]1COC(=O)[C@H](C)COC(=O)[C@H](Cc2ccccc2)NC(=O)CC=C[C@H]1C 0.43, CN(C)CCCC[C@@H]1NC(=O)[C@@H]2C[C@H](C(=O)NCCCCCNC(=O)CS)[C@H](c3ccc(O)cc3)N2C1=O 0.081, O=C1O[C@H](c2ccccc2)[C@H](c2ccccc2)N2[C@H]1[C@@H](C(=O)NC[C@H](O)c1ccccc1)[C@]1(C(=O)Nc3ccc(C#CC4=CCCCC4)cc31)[C@H]2c1ccc(OCCO)cc1 2.99

From PubChem BioAssay
